Test systems include NCI-H23 lung; NCI-H226 lung; NCI-H322M lung; HOP-62 NSCLC; NCI-H460 lung; A549/ATCC NSCLC; 786-0 renal; COLO 205 colon; DU-145 prostate; MALME-3M melanoma; RXF 393 renal; SF-268 CNS; SF-295 CNS; SF-539 CNS; UACC-257 melanoma; M14 melanoma; K-562 leukemia; MDA-MB-231 breast; NCI-H522 lung.
Assay in all cases: NCI-60 one-dose screen, 48 h (100 = growth as untreated, 0 = no growth, -100 = all killed)
Holding throughout (details): 10 µM unless noted

About 83,000 compounds went through this panel and 20% of them were active in at least one assay; those are over-represented in the sample as a whole.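 For each line, cells grew in 96-well plates with the test compound present at a single concentration for 48 hours.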 A number with no mark means an inactive call. Calls of active or inactive are those of the source. The calls were made as follows: active = growth percent below 10; inactive = the rest.

On to `CCOC(=O)Nc1ccc2nc(N3CCCCCC3)sc2c1`, for which the growth with NCI-H23 lung was 47.9%; with NCI-H226 lung, 54.3%; in the experiment on NCI-H322M lung, 46.2%; in the experiment on HOP-62 NSCLC it was 33.2%; in the experiment on NCI-H460 lung, 17.1%; with A549/ATCC NSCLC it was 32%. Moreover, the growth was 40.2% in the experiment with 786-0 renal; -7.85% (active) in the experiment on COLO 205 colon; 22.4% in the experiment with DU-145 prostate; 38.9% with MALME-3M melanoma; 14.4% with RXF 393 renal; 49% in the experiment with SF-268 CNS. Besides, the growth in the experiment on SF-295 CNS is 23.5%; with SF-539 CNS it was -1.3% (active); in the experiment on UACC-257 melanoma, 64.3%; with M14 melanoma, 19.5%.
On to `CC(SC(C)C(=O)N/N=C/c1cccc(Cl)c1)C(=O)N/N=C\c1cccc(Cl)c1` (configuration not stated), for which the growth in the experiment on NCI-H23 lung was 86.8%; in the experiment with NCI-H226 lung, 93.2%; with NCI-H322M lung, 84.3%; with HOP-62 NSCLC, 90.4%; with NCI-H460 lung, 20.5%; in the experiment with A549/ATCC NSCLC it was 15.2%. In addition, the growth was 90.9% with 786-0 renal; 74.7% with COLO 205 colon; 71.9% in the experiment with DU-145 prostate; 79.7% in the experiment on K-562 leukemia; 88.9% with MALME-3M melanoma; 28.1% in the experiment with MDA-MB-231 breast. In addition, the growth with RXF 393 renal is 91.2%; in the experiment on SF-268 CNS, 69%; in the experiment with SF-295 CNS, 66.2%; in the experiment on SF-539 CNS it was 106%; with UACC-257 melanoma it was 104%; in the experiment with M14 melanoma it was 85.1%.
With `Cc1ccc(Nc2cccc3ccccc23)cc1`, the growth in the experiment with NCI-H23 lung is 83.6%; in the experiment with NCI-H226 lung it was 90.1%; in the experiment with NCI-H322M lung, 82.8%; in the experiment with HOP-62 NSCLC, 91.9%; in the experiment with NCI-H460 lung it was 103%; in the experiment on A549/ATCC NSCLC, 90.5%. Besides, the growth with 786-0 renal was 88.9%; with COLO 205 colon, 101%; in the experiment with DU-145 prostate it was 109%; in the experiment with K-562 leukemia it was 63%; in the experiment on MALME-3M melanoma, 94.2%; with MDA-MB-231 breast, 88.5%. Also, the growth is 91.2% with RXF 393 renal; 92.4% in the experiment on SF-268 CNS; 112% in the experiment on SF-295 CNS; 99.8% with SF-539 CNS; 86.4% with UACC-257 melanoma.
In the case of `COC1(OC)C2(Cl)CCC1(Cl)C(Cl)=C2Cl`, the growth with NCI-H23 lung is 99.4%; in the experiment with NCI-H226 lung, 98.2%; with NCI-H322M lung it was 100%; in the experiment on HOP-62 NSCLC, 129%; in the experiment with NCI-H460 lung, 106%; in the experiment on A549/ATCC NSCLC, 95.6%. Moreover, the growth with 786-0 renal is 102%; in the experiment on COLO 205 colon, 128%; with DU-145 prostate, 108%; in the experiment with K-562 leukemia, 110%; in the experiment with MALME-3M melanoma it was 99.4%; in the experiment with MDA-MB-231 breast, 106%. In addition, the growth in the experiment on RXF 393 renal was 107%; in the experiment with SF-268 CNS, 106%; in the experiment on SF-295 CNS, 105%; in the experiment on SF-539 CNS, 101%; in the experiment with UACC-257 melanoma, 93.2%; in the experiment on M14 melanoma, 96.9%.
With `Nc1c(Br)cc2c(c1Br)Cc1cc(Cl)ccc1-2`, the growth with NCI-H23 lung was 89.2%; with NCI-H226 lung it was 78.6%; in the experiment on NCI-H322M lung it was 89.2%; in the experiment on HOP-62 NSCLC, 83.4%; in the experiment on NCI-H460 lung, 99.7%; in the experiment on A549/ATCC NSCLC, 95.8%. For the same compound, the growth is 108% with 786-0 renal; 106% in the experiment with COLO 205 colon; 112% in the experiment with DU-145 prostate; 109% with MALME-3M melanoma; 70% in the experiment with MDA-MB-231 breast; 106% with RXF 393 renal. The growth in the experiment on SF-268 CNS is 107%; in the experiment on SF-295 CNS it was 87.8%; in the experiment with SF-539 CNS, 89.5%; in the experiment with UACC-257 melanoma, 111%; in the experiment on M14 melanoma, 106%.
Regarding `COc1cc(CN(c2ccc(C)cc2)C2OC(=O)c3ccccc32)cc(OC)c1OC` (configuration not stated), the growth was 29% in the experiment with NCI-H23 lung; 20.1% in the experiment with NCI-H226 lung; 60.2% in the experiment with NCI-H322M lung; 24.8% in the experiment with HOP-62 NSCLC; 18.4% in the experiment on NCI-H460 lung; 31.7% with NCI-H522 lung. The growth in the experiment with A549/ATCC NSCLC is 30.5%; in the experiment with 786-0 renal, 28.9%; in the experiment on COLO 205 colon, -45.5% (active); in the experiment on DU-145 prostate, 25%; in the experiment on MALME-3M melanoma it was 63.4%; with MDA-MB-231 breast, 64.6%. Moreover, the growth in the experiment on RXF 393 renal is 22.3%; with SF-268 CNS it was 34.1%; with SF-295 CNS it was 16.8%; in the experiment on SF-539 CNS, 5.91% (active); with UACC-257 melanoma it was 94.2%; in the experiment with M14 melanoma it was -10% (active).
`COc1ccc2nc(C)cc(Sc3nc4ccccc4s3)c2c1`: the growth in the experiment on NCI-H23 lung is 29.4%; in the experiment on NCI-H226 lung, 39.5%; in the experiment with NCI-H322M lung it was 60%; with HOP-62 NSCLC, 57.5%; with NCI-H460 lung, 34.6%; in the experiment on A549/ATCC NSCLC it was 35.7%. The growth in the experiment with 786-0 renal was 73.8%; in the experiment with COLO 205 colon, 33.7%; in the experiment with DU-145 prostate, 37.3%; in the experiment with K-562 leukemia, 4.93% (active); in the experiment with MALME-3M melanoma, 25.7%; in the experiment with MDA-MB-231 breast, 27.9%. The growth in the experiment with RXF 393 renal was -16.5% (active); in the experiment with SF-268 CNS it was 42.7%; in the experiment with SF-295 CNS, 82.5%; in the experiment on SF-539 CNS, 55.4%; in the experiment on UACC-257 melanoma it was 49%; in the experiment with M14 melanoma, 65.5%.
Regarding `CC1=CCC2C1CC=C(C)C(CC[C@H]1[C@@](C)(O)CCC3OC(C)(C)[C@H](OC(=O)c4ccccc4)CC[C@@]31C)C2(C)C` (some centres not stated), the growth in the experiment with NCI-H23 lung was 65.2%; in the experiment on NCI-H226 lung, 72.9%; with NCI-H322M lung, 96.3%; in the experiment with HOP-62 NSCLC, 86%; in the experiment on NCI-H460 lung, 97.1%; with NCI-H522 lung, 67.8%. Also, the growth was 78.7% with A549/ATCC NSCLC; 70.9% in the experiment on 786-0 renal; 112% in the experiment with COLO 205 colon; 106% with DU-145 prostate; 111% in the experiment on MALME-3M melanoma; 88% with MDA-MB-231 breast. Further, the growth in the experiment with RXF 393 renal is 69.8%; with SF-268 CNS it was 93.6%; in the experiment with SF-295 CNS, 84.7%; with SF-539 CNS it was 99.1%; in the experiment on UACC-257 melanoma, 81.3%; in the experiment on M14 melanoma it was 90.1%.
`CNC(=O)c1c(NC(=O)c2cccc(C(F)(F)F)c2)sc2c1CCC(=O)C2`: the growth was -1.79% (active) in the experiment with NCI-H23 lung; 1.92% (active) with NCI-H226 lung; 15.4% with NCI-H322M lung; 13.6% in the experiment on HOP-62 NSCLC; 10% with NCI-H460 lung; 13.6% in the experiment with A549/ATCC NSCLC. The growth in the experiment on 786-0 renal was 13.3%; with COLO 205 colon, -31.7% (active); in the experiment on DU-145 prostate it was 23.9%; in the experiment on MALME-3M melanoma it was -28.9% (active); in the experiment with MDA-MB-231 breast, -41.2% (active); with RXF 393 renal, -18.9% (active). Also, the growth was 21.7% with SF-268 CNS; -10.4% (active) with SF-295 CNS; -30% (active) in the experiment with SF-539 CNS; -11% (active) in the experiment on UACC-257 melanoma; -10.9% (active) with M14 melanoma.

(Values after PubChem BioAssay (NCI).)
